The record followed here is ChEMBL document CHEMBL2218924, “A broad activity screen in support of a chemogenomic map for kinase signalling research and drug discovery” (Biochem J, 2013).

Molecules are shown by their SMILES.

As a reminder, the residual activity is the signal under treatment as a percentage of the control signal.

The first assay addresses T1, Serine/threonine-protein kinase D1 (Homo sapiens) (UniProt Q15139).
T1 sequence (whole entry): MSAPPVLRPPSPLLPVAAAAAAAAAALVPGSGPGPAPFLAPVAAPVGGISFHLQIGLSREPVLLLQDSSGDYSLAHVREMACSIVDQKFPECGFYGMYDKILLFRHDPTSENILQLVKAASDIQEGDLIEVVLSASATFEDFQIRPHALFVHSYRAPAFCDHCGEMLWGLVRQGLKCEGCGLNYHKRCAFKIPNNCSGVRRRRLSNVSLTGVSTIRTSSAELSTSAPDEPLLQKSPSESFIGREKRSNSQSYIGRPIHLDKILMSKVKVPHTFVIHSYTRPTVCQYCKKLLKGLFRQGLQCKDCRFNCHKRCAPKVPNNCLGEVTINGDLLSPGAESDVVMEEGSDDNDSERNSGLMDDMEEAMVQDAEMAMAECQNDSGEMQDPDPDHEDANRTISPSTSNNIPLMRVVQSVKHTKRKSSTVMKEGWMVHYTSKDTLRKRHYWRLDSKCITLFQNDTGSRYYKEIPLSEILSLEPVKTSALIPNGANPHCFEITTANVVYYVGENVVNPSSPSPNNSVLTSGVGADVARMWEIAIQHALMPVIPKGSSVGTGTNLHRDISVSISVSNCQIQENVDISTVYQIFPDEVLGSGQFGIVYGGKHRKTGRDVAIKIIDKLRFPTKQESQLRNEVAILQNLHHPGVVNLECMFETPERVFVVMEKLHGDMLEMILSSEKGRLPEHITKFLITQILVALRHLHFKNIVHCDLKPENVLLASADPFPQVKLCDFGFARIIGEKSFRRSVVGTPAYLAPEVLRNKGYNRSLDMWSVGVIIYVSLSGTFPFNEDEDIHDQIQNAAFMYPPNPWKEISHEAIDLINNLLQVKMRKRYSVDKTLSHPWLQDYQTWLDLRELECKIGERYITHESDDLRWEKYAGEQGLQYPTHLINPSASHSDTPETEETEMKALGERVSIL
To be noted: at 1 µM.
On to `COc1ccc(CNc2nc(N(CCO)CCO)nc3c2ncn3C(C)C)cc1`, for which the residual activity came out at 91%.

As to `O=Nc1c(-c2c(O)[nH]c3ccccc23)[nH]c2ccccc12`, the residual activity was 113%.

With `O=c1c2ccccc2[nH]c(=S)n1CCN1CCC(=C(c2ccc(F)cc2)c2ccc(F)cc2)CC1`, the residual activity was 113%.

On to `c1ccc(-c2n[nH]cc2-c2ccnc3ccccc23)nc1`, for which the residual activity was 65%.

Take `Cn1nc2c3c(cccc31)C(=O)c1ccccc1-2`: the residual activity stood at 61%.

As for `CC#CC(=O)Nc1cc2c(Nc3ccc(F)c(Cl)c3)ncnc2cn1`, the residual activity stood at 89%.

`CNc1cc2c(Nc3cccc(Br)c3)ncnc2cn1`: the residual activity worked out at 86%.

`NC(=O)c1ccc2[nH]c(-c3ccc(Oc4ccc(Cl)cc4)cc3)nc2c1`: the residual activity worked out at 109%.

In the case of `CCN(CC)CCCCN1c2ccccc2Oc2ccc(Cl)cc21`, the residual activity was 92%.

`CN(C)c1ccc(/C=C2\C(=O)Nc3ccccc32)cc1`: the residual activity is 96%.

Take `COc1cc2ncnc(N3CCN(C(=O)Nc4ccc(Oc5ccccc5)cc4)CC3)c2cc1OC`: the residual activity came out at 102%.

Consider `Oc1c2ccccc2c2c3c(cccc13)N=N2`, for which the residual activity was found to be 32%.

Regarding `CC(=O)c1ccc(N2CCOCC2)cc1O`, the residual activity worked out at 92%.

For the compound `Oc1ccc(-c2nc(-c3ccc(F)cc3)c(-c3ccncc3)[nH]2)cc1`, the residual activity was 94%.

For `Cc1ccc(NC2=CC(=O)c3sc(C)nc3C2=O)cc1`, the residual activity is 76%.

In the case of `Cn1cc(/C=C2\C(=O)Nc3ccc(S(N)(=O)=O)cc32)c2ccccc21`, the residual activity was found to be 84%.

With `CC(C)n1cnc2c(NCc3ccccc3)nc(NCCCO)nc21`, the residual activity is 91%.

As to `Cc1cncc2cccc(S(=O)(=O)N3CCCN(C(=O)CN)C[C@H]3C)c12`, the residual activity stood at 83%.

Regarding `Ic1cccc(CSc2nnc(-c3ccncc3)o2)c1`, the residual activity amounted to 72%.

Turning to `O=c1cc(-c2cccc3c2Sc2ccccc2S3)oc(N2CCOCC2)c1`, the residual activity came to 86%.

Consider `Cc1nc2cc3nc(-c4cccs4)cnc3cc2n1C`, for which the residual activity amounted to 94%.

Turning to `O=C1c2ccccc2-[n+]2ccc3c([nH]c4ccccc43)c21`, the residual activity amounted to 83%.

For the compound `COc1cccc(-c2cc(=O)c3ccccc3o2)c1N`, the residual activity came out at 85%.

Turning to `O=C1NC(=O)c2cc(Nc3ccc(F)cc3)c(Nc3ccc(F)cc3)cc21`, the residual activity worked out at 94%.

For the compound `Cc1nc(-c2ccccc2)c(-c2ccncc2)o1`, the residual activity amounted to 113%.

Turning to `Cn1cnc2cc3c(Nc4cccc(Br)c4)ncnc3cc21`, the residual activity was determined as 94%.

As to `CC[n+]1c(/C=C/N(C)c2ccccc2)n(-c2ccccc2)c2ccc(-c3nc4ccccc4s3)cc21`, the residual activity is 92%.

Consider `N#C/C(=C(\N)Sc1ccc(N)cc1)c1ccccc1C(F)(F)F`, for which the residual activity stood at 82%.

As for `COc1ccc(C(=O)Nc2sc3c(c2C(N)=O)CCCC3)cc1OC`, the residual activity came out at 89%.

`CC(C)n1cnc2/c(=N/c3cccc(Cl)c3)nc(NCCO)[nH]c21`: the residual activity was 77%.

`CO[C@H]1[C@@H](OC)C[C@H](C)[C@@H](OC)C2=CC(=O)C=C(NC(=O)/C(C)=C/C=C/[C@H](OC)[C@@H](OC(N)=O)/C(C)=C/[C@@H]1C)C2=O`: the residual activity came to 119%.

Take `O=C1NC(=O)/C(=C\c2ccc3nccnc3c2)S1`: the residual activity was 103%.

Regarding `Cc1ccc(S(=O)(=O)/C=C/C#N)cc1`, the residual activity turned out to be 98%.

On to `O=C1NC(=O)/C(=C/c2ccc3c(c2)OC(F)(F)O3)S1`, for which the residual activity worked out at 105%.

For the compound `CCOc1cc2ncnc(Nc3cccc(Br)c3)c2cc1OCC`, the residual activity came to 101%.

The next assay concerns the target T1, Serine/threonine-protein kinase D1 (Homo sapiens). To be noted: at 10 µM.
For the compound `COc1ccc(CNc2nc(N(CCO)CCO)nc3c2ncn3C(C)C)cc1`, the residual activity came out at 71%.

On to `O=Nc1c(-c2c(O)[nH]c3ccccc23)[nH]c2ccccc12`, for which the residual activity was 65%.

For the compound `O=c1c2ccccc2[nH]c(=S)n1CCN1CCC(=C(c2ccc(F)cc2)c2ccc(F)cc2)CC1`, the residual activity is 84%.

For the compound `c1ccc(-c2n[nH]cc2-c2ccnc3ccccc23)nc1`, the residual activity is 22%.

`Cn1nc2c3c(cccc31)C(=O)c1ccccc1-2`: the residual activity came out at 54%.

Consider `CC#CC(=O)Nc1cc2c(Nc3ccc(F)c(Cl)c3)ncnc2cn1`, for which the residual activity amounted to 84%.

Consider `CNc1cc2c(Nc3cccc(Br)c3)ncnc2cn1`, for which the residual activity is 49%.

Consider `NC(=O)c1ccc2[nH]c(-c3ccc(Oc4ccc(Cl)cc4)cc3)nc2c1`, for which the residual activity is 79%.

For `CCN(CC)CCCCN1c2ccccc2Oc2ccc(Cl)cc21`, the residual activity came out at 95%.

On to `CN(C)c1ccc(/C=C2\C(=O)Nc3ccccc32)cc1`, for which the residual activity was found to be 81%.

For the compound `COc1cc2ncnc(N3CCN(C(=O)Nc4ccc(Oc5ccccc5)cc4)CC3)c2cc1OC`, the residual activity is 66%.

As for `Oc1c2ccccc2c2c3c(cccc13)N=N2`, the residual activity was -1%.

For the compound `CC(=O)c1ccc(N2CCOCC2)cc1O`, the residual activity worked out at 95%.

As to `Oc1ccc(-c2nc(-c3ccc(F)cc3)c(-c3ccncc3)[nH]2)cc1`, the residual activity is 36%.

`Cc1ccc(NC2=CC(=O)c3sc(C)nc3C2=O)cc1`: the residual activity came to 73%.

Regarding `Cn1cc(/C=C2\C(=O)Nc3ccc(S(N)(=O)=O)cc32)c2ccccc21`, the residual activity was found to be 59%.

As to `CC(C)n1cnc2c(NCc3ccccc3)nc(NCCCO)nc21`, the residual activity stood at 72%.

For `Cc1cncc2cccc(S(=O)(=O)N3CCCN(C(=O)CN)C[C@H]3C)c12`, the residual activity turned out to be 71%.

With `Ic1cccc(CSc2nnc(-c3ccncc3)o2)c1`, the residual activity came out at 71%.

Take `O=c1cc(-c2cccc3c2Sc2ccccc2S3)oc(N2CCOCC2)c1`: the residual activity was 80%.

As to `Cc1nc2cc3nc(-c4cccs4)cnc3cc2n1C`, the residual activity came out at 95%.

With `O=C1c2ccccc2-[n+]2ccc3c([nH]c4ccccc43)c21`, the residual activity stood at 71%.

For the compound `COc1cccc(-c2cc(=O)c3ccccc3o2)c1N`, the residual activity came to 95%.

On to `O=C1NC(=O)c2cc(Nc3ccc(F)cc3)c(Nc3ccc(F)cc3)cc21`, for which the residual activity was found to be 72%.

With `Cc1nc(-c2ccccc2)c(-c2ccncc2)o1`, the residual activity was 80%.

Consider `Cn1cnc2cc3c(Nc4cccc(Br)c4)ncnc3cc21`, for which the residual activity was determined as 82%.

As for `CC[n+]1c(/C=C/N(C)c2ccccc2)n(-c2ccccc2)c2ccc(-c3nc4ccccc4s3)cc21`, the residual activity was 90%.

For `N#C/C(=C(\N)Sc1ccc(N)cc1)c1ccccc1C(F)(F)F`, the residual activity was 68%.

As for `COc1ccc(C(=O)Nc2sc3c(c2C(N)=O)CCCC3)cc1OC`, the residual activity was found to be 96%.

`CC(C)n1cnc2/c(=N/c3cccc(Cl)c3)nc(NCCO)[nH]c21`: the residual activity is 57%.

`CO[C@H]1[C@@H](OC)C[C@H](C)[C@@H](OC)C2=CC(=O)C=C(NC(=O)/C(C)=C/C=C/[C@H](OC)[C@@H](OC(N)=O)/C(C)=C/[C@@H]1C)C2=O`: the residual activity was 102%.

As to `O=C1NC(=O)/C(=C\c2ccc3nccnc3c2)S1`, the residual activity worked out at 88%.

Regarding `Cc1ccc(S(=O)(=O)/C=C/C#N)cc1`, the residual activity was found to be 84%.

Turning to `O=C1NC(=O)/C(=C/c2ccc3c(c2)OC(F)(F)O3)S1`, the residual activity came to 77%.

Take `CCOc1cc2ncnc(Nc3cccc(Br)c3)c2cc1OCC`: the residual activity was found to be 54%.
